Consider 40 compounds from PubChem BioAssay (Tox21).

Several values for one entry are separate records, joined by “and”; a condition that tells them apart may be missing. Equal entries are not always repeated. Results filed as inconclusive are left out. A call without a number means that no potency is given here. Unmarked numbers belong to inactive results. Activity calls are given as the source filed them. The call rests on the fitted dose curve; in most records, active means well fitted cell-killing curve with a large enough effect in the repeat runs; inconclusive means weak or mixed curves, or effect the other way; inactive means no such curve, though single readings can be large or run the other way.
Potency means the concentration at half of the fitted maximal effect.

The nature of this experiment: qHTS assay to identify small molecule antagonists of the progesterone receptor (PR) signaling pathway - cell viability counter screen (AID 1346798). Further: nearly all actives have a fitted effect of over 50% in size. To be noted: PR-UAS-bla HEK293T viability, CellTiter-Glo luminescence, 16 h; series mostly up to 92.4 µM. From the text: National Center for Advancing Translational Sciences [NCATS]
NIH Chemical Genomics Center [NCGC]
U.S. Environmental Protection Agency [EPA]
National Institutes of Environmental Health Sciences [NIEHS]
National Toxicology Program [NTP]
U.S. Food and Drug Administration [FDA]
Progesterone receptor (PR), a nuclear hormone receptor, plays an important role in development, metabolic homeostasis and reproduction. It is activated by the steroid hormone progesterone. Endocrine disrupting chemicals (EDCs) and their interactions with steroid hormone receptors like PR causes disruption of normal endocrine function. To identify the compounds that inhibit PR signaling, a PR-UAS-bla GripTite cell line i.e. PR-UAS-bla HEK293T (Invitrogen, Carlsbad, CA, USA) containing a beta-lactamase reporter gene under the control of an UAS response element was used to screen Tox21 10K compound library. The cytotoxicity of the Tox21 compound library against the PR-bla cell line was tested in parallel by measuring the cell viability using CellTiter-Glo assay in the same wells.
Tox21 Assay Protocol Summary:
PR-UAS-bla HEK293T cells were dispensed at 3,000 cells/4 uL of assay medium containing 2% charcoal stripped FBS per well into black wall/clear-bottom 1536-well plates using a Multidrop Combi (ThermoFisher Scientific, Waltham, MA) dispenser. After the assay plates were incubated at a 37C and 5% CO2 for 4 hr, 23 nL of compounds dissolved in DMSO, positive controls or DMSO only was transferred to the assay plate by a Pintool station (Kalypsys, San Diego, CA), followed by addition of 1 uL of R5020 in assay medium using a Flying Reagent Dispenser (FRD, Aurora Discovery, San Diego, CA). The plates were incubated at 37C and 5% CO2 for 16 hr. Then 1 uL of LiveBLAzer B/G FRET substrate was added using a Flying Reagent Dispenser, the plates were incubated at room temperature for 2 hours, and fluorescence intensity was measured by an Envision plate reader (PerkinElmer, Shelton, CT). For cell viability readout that measures cytotoxicity, 4 uL/well of CellTiter-Glo reagent was added into the assay plates using a FRD. After 30 min incubation at room temperature, the luminescence intensity in the plates was measured using a ViewLux (PerkinElmer) plate reader.
`CC(C)=CCCC(C)CCOC(=O)C(C)C` (stereo not given): the Potency result was “inactive”.
On to `CC1=C(/C=C/C(C)=C/C=C/C(C)=C\C=O)C(C)(C)CCC1`, for which the Potency entry was “inactive”.
The same measure, in the same setting: the value for `CCCCCCCCCCCC(=O)N(CC)CC` was “inactive”; that for `C/C=C/C(=O)C1=C(C)CCCC1(C)C` was “inactive”; that for `C[C@H]1O[C@@H](O[C@H]2[C@@H](O)C[C@H](O[C@H]3[C@@H](O)C[C@H](O[C@H]4CC[C@@]5(C)[C@H](CC[C@@H]6[C@@H]5C[C@@H](O)[C@]5(C)[C@@H](C7=CC(=O)OC7)CC[C@]65O)C4)O[C@@H]3C)O[C@@H]2C)C[C@H](O)[C@@H]1O` was 86.4 nM (active) and 121 nM (active).
As for `O=S(O)O`, the activity change, negative = cytotoxicity is -0.356% [at 18.9 µM].
For the compound `CC(C)C(=O)OCc1ccccc1`, the Potency result was “inactive”.
Still for that read-out and setting: then `O=C(O)CC(=O)O`, with “inactive”; and `CN1[C@@H]2CC[C@H]1CC(OC(=O)C(CO)c1ccccc1)C2` (stereo not given in full), with “inactive”.
For the compound `CO[Si](CCC1CCC2OC2C1)(OC)OC` (stereo not given), the Potency entry was “inactive”.
`C=C1C(C)(C)[C@@]2(Cl)C(Cl)[C@]1(Cl)C(Cl)(Cl)C2(Cl)Cl` (stereo not given in full): the Potency is 67.3 µM (active).
In the case of `C=CC(=C)CC/C=C(\C)CCC=C(C)C`, the activity change, negative = cytotoxicity is -3.03% [at 18.9 µM].
As to `CC(C)N=C(N)/N=C(\N)Nc1ccc(Cl)cc1`, the Potency entry was “inactive”.
With `COc1cc(C(=O)NS(=O)(=O)c2ccccc2C)ccc1Cc1cn(C)c2ccc(NC(=O)OC3CCCC3)cc12`, the Potency result is “inactive”.
The same measure, in the same setting: the value for `CCCCCCCC/C=C/CCCOC(C)=O` was “inactive”; that for `OCCN1CN(CCO)CN(CCO)C1` was “inactive”.
Still for that read-out and setting: the value for `C=CC(=O)OCCOCC(CC)(COCCOC(=O)C=C)COCCOC(=O)C=C` was 63.7 µM (active).
Still for that read-out and setting: the value for `CN1CCN(C2Cc3ccccc3Sc3ccc(Cl)cc32)CC1` (stereo not given) was 29.8 µM (active).
For the compound `COC(=O)[C@]1(C)CCC[C@@]2(C)[C@H]1CC=C1C=C(C(C)C)CC[C@@H]12`, the Potency result is “inactive”.
For the compound `COC(=O)C1=C(C)NC(C)=C(C(=O)OCCCN2CCC(c3ccccc3)(c3ccccc3)CC2)C1c1cccc([N+](=O)[O-])c1` (stereo not given), the Potency was 18.8 µM (active).
With `CCCCCCCOC(=O)c1ccc(O)cc1`, the Potency entry is “inactive”.
Take `C=CC(=O)OCCC#N`: the Potency entry was “inactive”.
Same read-out and setting: the value for `CC[N+](CC)(CC)Cc1ccccc1` was “inactive”.
On the same count and under the same terms, then `CCCCCCCCC(C)=O`, with “inactive”; and `CCOC(=O)CC(C)O` (stereo not given), with “inactive”; and `CCCCOCC`, with “inactive”.
With `NC(=O)C(=O)N/N=C/c1ccc([N+](=O)[O-])o1`, the Potency entry is “inactive”.
The same measure, in the same setting: then `C/C=C/c1ccc(OC)c(OC)c1`, with “inactive”.
For the compound `CCN(CC)CCOc1ccc(C(O)(Cc2ccc(Cl)cc2)c2ccc(C)cc2)cc1` (stereo not given), the Potency is 26.6 µM (active).
As for `CNC(=O)c1cc(Oc2ccc(NC(=O)Nc3ccc(Cl)c(C(F)(F)F)c3)cc2)ccn1`, the Potency was 33.5 µM (active).
In the case of `CCC1CCCCC1`, the Potency result was “inactive”.
On to `Cc1nc(Nc2ncc(C(=O)Nc3c(C)cccc3Cl)s2)cc(N2CCN(CCO)CC2)n1`, for which the Potency entry is “inactive”.
Still for that read-out and setting: the value for `CCC(C)(C)c1cc(O)c(C(C)(C)CC)cc1O` was “inactive”.
Still for that read-out and setting: then `O=C1c2c(O)ccc([N+](=O)[O-])c2C(=O)c2c([N+](=O)[O-])ccc(O)c21`, with 24.1 µM (active); and `CC(NCCC(c1ccccc1)c1ccccc1)c1ccccc1` (stereo not given), with 21.1 µM (active); and `CCCCC(CC)COC(=O)c1ccc(O)cc1` (stereo not given), with “inactive”.
As for `O=C(O)CCCCCCC(=O)O`, the Potency result is “inactive”.
Still for that read-out and setting: the value for `Oc1ccc(-c2ccc(O)cc2)cc1` was “inactive”; that for `CC(CN(C)C)CN1c2ccccc2CCc2ccccc21` (stereo not given) was 21.1 µM (active); that for `CC(C)=CC1CC(C)CCO1` (stereo not given) was “inactive”.
